MazEF act: activators of E. coli MazEF toxin-antitoxin RNase, primary screen, biochemical, fluorescence, uHTS | Endoribonuclease toxin MazF (Escherichia coli (strain K12)), P0AE70 | FAM/BHQ RNA-DNA oligo cleavage fluorescence, 5 h | activation, % at 20 µM | hit rate 0.32% among 350,000; in the data active = activation above about 50%
PrP UTR inh: inhibition of PrP 5' UTR reporter expression; cell-based PrP 5' UTR mRNA reporter, plate reader; inhibition, % (concentration not given with the values); hit rate 0.35% among 340,000; AID 488862, 2010; in the data active = inhibition above about 52%; also: 0 = median of the neutral control wells
BJeLR lethal: MLPCN primary cell-based screen for lethality selective to Ras in HRASV12 cells; BJeLR (HRASV12) viability, CellTiter-Glo ATP luminescence, 48 h; inhibition, % (test concentration not listed); hit rate 0.17% among 300,000; in the data active = inhibition above about 50%; inconclusive = no clear call, values can overlap the other calls
PrPC TRFRET: inhibitors of human cell surface prion protein PrPC, primary screen, cell-based, TR-FRET; Major prion protein (Homo sapiens), P04156; TR-FRET read-out; inhibition, % at 13.8 µM; hit rate 0.43% among 370,000; in the data active = inhibition above about 24%; also: 0% = median of the test wells and 100% = reference compound wells
PfHsp40 yeast: rescue of yeast from PfHsp40 toxicity, primary screen, S. cerevisiae, ATP luminescence | S. cerevisiae expressing PfHsp40, growth rescue | growth rescue, % at 12.5 µM | hit rate 0.68% among 340,000; in the data active = growth rescue above about 28%, passing the limit was not always enough; inconclusive = no clear call, values can overlap the other calls;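 also: yeast W303a lacking pdr1 and pdr3 grown in galactose medium; growth measured after three days at 30 °C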
VHR inh abs: VHR1 phosphatase inhibitors, primary screen, biochemical, absorbance, uHTS; Dual specificity protein phosphatase 3 (Homo sapiens), P51452; recombinant VHR phosphatase, pNPP absorbance; inhibition, % at 13.3 µM; hit rate 0.52% among 290,000; in the data active = inhibition above about 50%
PrPC TRFRET cf: confirmation of inhibitors of cell surface human prion protein, confirmation, cell-based, TR-FRET. inhibition, % at 13.8 µM. hit rate 65% among 1,500. cell surface PrPC level. shares compounds with PrPC TRFRET; in the data active = inhibition above about 25%
LD9 tox: cytotoxicity in LD9 cells, cytotoxicity control for cell surface PrPc inhibitor project, cell-based, luminescence, high throughput; luminescence viability; AID 743201, 2013; hit rate 29% among 1,500; shares compounds with PrPC TRFRET; inhibition, % at 13.8 µM; in the data active = inhibition above about 9.5%
An asterisk follows results filed as active; ? = inconclusive; . = not tested or not shown. This is a sample that favours compounds with a hit; in the whole collection about 2.1% have one here.

SMILES	MazEF act	PrP UTR inh	BJeLR lethal	PrPC TRFRET	PfHsp40 yeast	VHR inh abs	PrPC TRFRET cf	LD9 tox
O=S(=O)(Nc1cc(S(=O)(=O)N2CCOCC2)ccc1NCC1CCCO1)c1ccccc1F (configuration not stated)	4	-8	.	12	-1	.	.	.
CCOC(=O)C(C)Sc1nc2c(c(-c3cccs3)c1C#N)CCC2 (configuration not stated)	-25	-10	-11	65*	0	-8	76*	-4
C#CCOCCOCCOCCNc1nc(N2CCN(C(=O)[C@H]([C@@H](C)CC)n3cc(CCC(=O)O)nn3)CC2)nc(N2CCN(C(=O)[C@H](CCCCN)n3cc(CCCC)nn3)CC2)n1	9	-6	.	4	-2	.	.	.
CCOc1ccccc1-c1cnc(NC)cn1	.	.	.	10	.	.	.	.
CC1Sc2ccc(S(=O)(=O)N3CCC(C(=O)Nc4ccc(Cl)cc4)CC3)cc2NC1=O (configuration not stated)	6	-9	-2	19	-1	10	.	.
Cc1c(C(=O)O)oc2c3c(ccc12)OCCO3	4	-29	1	26*	0	-5	31*	1
NS(=O)(=O)c1ccc(NC(=O)CSc2ccc3ccccc3n2)cc1	12	0	8	36*	-2	6	43*	-1
Cc1ccc(C(=O)N(Cc2ccco2)c2c(N)n(Cc3ccccc3)c(=O)[nH]c2=O)cc1	-3	.	.	9	.	.	.	.
CN(C)S(=O)(=O)c1ccc(N2CCCC2)c(C(=O)Nc2nccs2)c1	5	4	.	52*	0	.	54*	-5
CCOC(=O)c1c(/N=C/N(C)C)sc(C)c1C	-2	-27	10	6	7	17	.	.
CCCC(=O)c1ccc(OCc2cn(CC(=O)c3ccc(O)cc3)nn2)cc1	5	-14	.	28*	-1	.	22	-1
CC(=O)Nc1cccc(C(=O)/C=C/c2ccc(Br)cc2)c1	-10	-3	21	14	-1	5	.	.
Cc1sc2ncnc(SCC(=O)Nc3ncccc3O)c2c1C	-3	-13	.	27*	0	.	32*	3
CCN(CC)C(=O)Cn1cc(C(=O)C(=O)N2CCc3ccccc32)c2ccccc21	3	-26	1	53*	0	12	13	-2
CC(=O)NC(c1cccc([N+](=O)[O-])c1)c1ccc2cccnc2c1O (configuration not stated)	4	31	35	40*	194*	26	37*	38*
CC(CC(=O)c1ccc(F)cc1)N1CCN(c2ccccc2)CC1 (configuration not stated)	12	-18	.	5	-1	.	.	.
Cc1ccc(Cc2c(-c3ccco3)nc3ccc(Br)cn23)cc1	.	.	.	34*	.	.	57*	-5
Cc1cnc(NC(=O)c2cc(S(=O)(=O)N(C)C)ccc2N2CCCC2)s1	-15	.	.	72*	.	.	79*	-8
CCCNC(=S)NCCN1CCCCC1	14	-32	-2	8	-1	42	.	.
CCC(=O)N(CCC(c1ccc(C)cc1)c1ccco1)Cc1ccco1 (configuration not stated)	5	-6	-3	3	0	8	.	.
COc1cc(-c2nc3ccc(C)cn3c2NCc2ccccc2)ccc1SC1CCCCC1	-6	-4	1	25*	0	.	14	11*
C=C(C)CSc1nnc(-c2cc(-c3ccc(OC)cc3)n[nH]2)n1N	.	.	.	3	.	.	.	.
Cc1ccc(C(=O)NCCc2ccncc2)cc1	-2	-33	2	-7	0	29	.	.
c1ccc(-c2nnc(-c3ccccn3)nc2NC2CCCCC2)cc1	-8	20	66*	38*	46*	19	33*	45*
Cc1ccc(/C=N/Nc2nc3ccccc3[nH]2)s1	-2	-83	-5	27*	-1	-8	10	5
SMILES	MazEF act	PrP UTR inh	BJeLR lethal	PrPC TRFRET	PfHsp40 yeast	VHR inh abs	PrPC TRFRET cf	LD9 tox
Nc1cc(C(=O)c2ccccc2)ccc1[N+](=O)[O-]	12	-10	5	-27	3	26	.	.
COc1ccc(C)cc1CN1C(=O)c2ccccc2C1=O	-1	-10	7	28*	3	53*	-4	-5
CC(=O)Nc1ccc2[nH]c(C)c(CC=C(Cl)Cl)c(=O)c2c1	5	-9	-3	37*	0	0	54*	-3
COc1ccc(C(=O)Nc2nnc(Cc3cccs3)s2)cc1OC	15	-14	1	65*	-2	26	36*	-1
Nc1ccccc1C(=O)NN=Cc1cccnc1	.	.	.	-1	.	.	.	.
COC(=O)Cn1ccnc1[N+](=O)[O-]	7	.	.	-10	.	.	.	.
COc1nc(OC)nc(Oc2ccc(Cl)cc2[N+](=O)[O-])n1	1	-21	0	-10	-2	-7	.	.
CCOC(=O)c1c(/N=C/N(C)C)sc(/C=N/Nc2ccccc2)c1-c1ccc(Cl)cc1	-3	-14	0	26*	-1	-11	33*	-5
CC(C(=O)Nc1ccc(N(C)C)cc1)N1C(=O)c2ccccc2S1(=O)=O (configuration not stated)	4	-14	4	-3	2	.	.	.
CCOC(=O)CSc1nc(-c2ccccc2)nc2ccccc12	1	4	-11	105*	-1	21	116*	3
C#CC(C)(C)NC(=O)c1sccc1Oc1ccc(F)cc1[N+](=O)[O-]	2	-17	1	-12	1	33	.	.
Cc1[nH]nc(C(F)(F)F)c1N=NN1CCOCC1	10	-14	.	31*	-1	.	40*	65*
Cn1ccnc1C(=O)c1ccc(Cl)c(S(=O)(=O)N2CCOCC2)c1	-1	.	1	-3	0	29	.	.
O=c1ccn([C@@H]2O[C@H](CNS(=O)(=O)c3csc(-c4ccno4)c3)[C@@H](O)[C@H]2O)c(=O)[nH]1	6	-5	.	-10	-2	.	.	.
Cc1c(C(=O)NCc2ccc3c(c2)cc(C)n3C)cccc1[N+](=O)[O-]	-8	-8	-3	34*	-1	0	8	-2
Cc1ccc(/C=C/C(=O)N2CCCC(C(N)=O)C2)o1 (configuration not stated)	-3	-22	1	-2	-1	6	.	.
Cc1cc(C)c(S(=O)(=O)NCc2ccc3c(c2)cc(C)n3C)c(C)c1	12	4	-6	39*	1	7	43*	-2
